Experimental data: PubChem BioAssay AID485364 (National Center for Advancing Translational Sciences (NCATS), 2010)
In all, about 360,000 compounds went through this assay and about 11,000 (3.1%) were called active. Inconclusive results (about 4%) are left out. Calls follow the shape of the dose curve; as a rule, active = well fitted inhibition curve with a large enough effect; inconclusive = small, poorly fitted or top-dose-only effect; inactive = no such curve, though single readings can be large or run the other way. What follows is part of a selection rich in actives, with near analogues and random picks from the rest. Entries that show only a call come without a potency.

What follows are compounds tested against Schistosoma mansoni thioredoxin glutathione reductase (TGR) (UniProt Q962Y6) (assay: qHTS Assay for the Inhibitors of Schistosoma Mansoni Peroxiredoxins). Details: purified TGR, DTNB reduction, TNB absorbance 405 nm; series mostly up to 114 µM.
Source text: Schistosomiasis is a major neglected tropical disease that currently affects over 200 million. It is caused by different species of flatworms, such as Schistosoma mansoni. Over the last century, drugs to treat the disease have evolved from potassium antimonyl tartrate, artemisinin, oxamniquine, to praziquantel, with praziquantel remaining the universally-used single drug of choice over the past three decades. However, transmission rates have changed little with praziquantel, and there is evidence for the development of drug resistant parasites. Because there is currently no suitable alternative therapy available, there is an urgent need to identify new targets and drugs for schistosomiasis treatment. Thioredoxin glutathione reductase (TGR), one uniquely positioned S. mansoni enzyme, has been identified as a major component of the worms' distinct and compressed antioxidant "firewall". TGR is a multifunctional enzyme that catalyzes the interconversion between reduced and oxidized forms of both glutathione (GSH) and thioredoxins, thus making it an attractive new antiparasitic target. Recently, a quantitative high-throughput screen of the NIH Molecular Libraries Small Molecule Repository (MLSMR, ~71K at the time of the screen in 2007) was performed using an assay that targeted both TGR and peroxiredoxin2 (Prx2, an H2O2-reducing enzymatic component of the S. mansoni redox "firewall") by following the decrease of NADPH fluorescence. […] Additional mechanistic link between exogenous NO donation and parasitic injury for the oxadiazole-2-oxide class of compounds was also expanded and better defined. Although the screen addressed both TGR and Prx2, the assay required post-screen target deconvolution for further characterization of the actives. In addition, the fluorescence assay was also subject to fluorescence interference from compound library members. We have developed a 1536-well-based kinetic HTS assay to address TGR alone. The assay followed the reduction of 5, 5'-dithiobis (2-nitrobenzoic acid) (DTNB) (Ellman's reagent) by NADPH and measured the increase in absorbance at 412 nm of the reaction product, TNB. […] This assay format can be used to screen the current MLSMR collection (with >300K compounds available) to find novel TGR inhibitors. Furoxan is a good choice to serve as a positive control in the primary HTS assay.
Three microliters of reagents (100 uM NADPH and 20 nM TGR or 100 uM NADPH as no-enzyme control) were dispensed into 1,536-well black clear-bottomed plates. Compounds (23 nL) were transferred via Kalypsys pin tool equipped with 1536-pin array (10 nL slotted pins, V&P Scientific, San Diego, CA). The plates were then be incubated for 15 min at room temperature, and 1 uL aliquot of 500 uM NADPH were added, immediately followed by a 1 uL aliquot of 15 mM DTNB to start the reaction. The plate was transferred to a ViewLux high-throughput CCD imager (Perkin-Elmer, Wellesley, MA) where kinetic measurements of the TNB absorbance were acquired using a 405 excitation filter. Throughout the screen, reagent bottles and all liquid lines were made light-tight to minimize reagent degradation. All screening operations were performed on a fully integrated robotic system (Kalypsys, San Diego, CA) containing one RX-130 and two RX-90 anthropomorphic robotic arms (Staubli, Duncan, SC). Library plates were screened starting from the lowest and proceeding to the highest concentration, and a "double-dipping" step of the highest concentration was required to access higher concentrations of compounds. Vehicle-only plates, with DMSO being pin-transferred to the entire column 5-48 compound area, were inserted uniformly at the beginning and the end of each library in order to monitor for and record any shifts in the background, which can be affected by reagent dispensers or loss in enzyme activity overtime. […]
Also: nearly all actives have a fitted effect of over 60% in size.
Potency is read from the fitted curve at half-maximal effect.

Row | Compound | Potency
1 | CC(C)N(C(=O)CN1CCN(S(=O)(=O)c2ccc(Br)s2)CC1)C(C)C | inactive
2 | O=S(=O)(O)Oc1c[nH]c2ccccc12 | 20 µM (active)
3 | COc1ccc(C=C(C#N)C#N)c(CSc2ccccn2)c1 | 1 µM (active)
4 | Cc1cc(N2CCOCC2)nc2ccc(NC(=S)N3CCN(Cc4ccccc4)CC3)cc12 | inactive
5 | Cc1cccc(NC(=O)/C(=C\c2ccco2)NC(=O)c2ccccc2)c1 | 20 µM (active)
6 | CN(C)c1ccc(C(CNS(=O)(=O)c2cc(F)ccc2F)N2CCOCC2)cc1 (stereo not drawn) | 44.7 µM (active)
7 | Cc1nc2c(c(C)nn2-c2ccccc2)c(C)c1CCC(=O)NCCc1ccc(Cl)cc1 | inactive
8 | C=C(C)Cn1c(SCC(=O)NCc2ccco2)nc2sc3c(c2c1=O)CCC3 | 44.7 µM (active)
9 | O=C(CCn1c(=O)c2sccc2n(Cc2ccc(F)cc2)c1=O)NCc1ccc2c(c1)OCO2 | inactive
10 | COc1ccccc1NC(=O)CSC1=Nc2ccccc2C2=NC(CC(=O)NCc3cccs3)C(=O)N12 (stereo not drawn) | inactive
11 | CCc1cc2c(-c3ccccc3)cc(=O)oc2c2c1OCN(Cc1ccc(C)cc1)C2 | inactive
12 | CCCOc1ccc(NC(=O)CC2C(=O)N(C)C(=S)N2Cc2ccc3c(c2)OCO3)cc1 (stereo not drawn) | inactive
13 | CCOC(=O)c1ccc(NC(=O)c2c(NCc3cccs3)sc3c2CCCC3)cc1 | inactive
14 | O=C(CNS(=O)(=O)c1ccccc1)N1CCN(C(=O)c2ccco2)CC1 | inactive
15 | O=C(/C=C/Sc1ncn[nH]1)c1ccc(Cl)cc1 | 0.794 µM (active)
16 | Cc1c(Cl)cccc1NC(=O)NCCCN1CCCC1=O | inactive
17 | O=C(CCCCn1c(=O)[nH]c2ccccc2c1=O)NCc1ccc2c(c1)OCO2 | 2.51 µM (active)
18 | Cn1cnc([N+](=O)[O-])c1Sc1ccccc1 | 50.1 µM (active)
19 | Cc1oc2ccc(O)c(CN3CCCCC3)c2c1C(=O)Nc1cccc(C(F)(F)F)c1 | inactive
20 | COc1ccc(C(=O)NCC(=O)N/N=C/c2ccc([N+](=O)[O-])o2)cc1OC | 17.8 µM (active)
21 | O=c1cc(-c2ccccc2)nc(N2CCCCC2)[nH]1 | inactive
22 | CCc1ccccc1N1CC(c2nc3ccccc3n2CCCCOc2ccccc2)CC1=O (stereo not drawn) | inactive
23 | CCn1c2ccccc2c2cc(CN3CCN(Cc4cccc(Cl)c4)CC3)ccc21 | inactive
24 | Cc1cccc(NC(=O)c2nnn(CC(=O)Nc3ccc(C(C)C)cc3)c2N)c1C | inactive
25 | Cn1c(=O)c2c(ncn2CC(=O)Nc2cccc(C(F)(F)F)c2)n(C)c1=O | inactive

Row | Compound | Potency
26 | COc1ccc(CCN2C(=O)C(C)=C(C)C2=O)cc1OC | inactive
27 | O=C1C=C(c2ccc(Cl)cc2)C(=O)N1Nc1ccccc1 | inactive
28 | CSc1cccc(NC(=O)CN2C(=O)CCc3cc(S(=O)(=O)N4CCCCC4)ccc32)c1 | inactive
29 | Brc1ccc(CSc2ccc(-c3ccco3)nn2)cc1 | 17.8 µM (active)
30 | CC1CCC(NS(=O)(=O)c2ccc3c(c2)n(C)c(=O)c(=O)n3C)CC1 (stereo not drawn) | inactive
31 | COc1ccc(CN(C)C(=O)Cc2c[nH]c3ccccc23)c(OC)c1OC | inactive
32 | O=C(Nc1ncc2c(n1)-c1ccccc1OC2)c1ccc(Cl)cc1 | inactive
33 | COc1ccc(CNC(=O)c2ccc(NC(=O)N3CC4CCCN4c4ccccc43)cc2)cc1 (stereo not drawn) | inactive
34 | COc1ccc(N2C(=O)CNC2=S)cc1 | inactive
35 | CCCN1CCN(CCCNC(=O)c2ccc3nc(Cc4ccccc4)oc3c2)CC1 | inactive
36 | COc1cccc(-n2c(SCC(=O)c3c[nH]c4ccccc34)nc3ccccc3c2=O)c1 | inactive
37 | CCCn1c2ccccc2c2cnn(CC(=O)NCCCOC(C)C)c(=O)c21 | inactive
38 | O=C(CCCCCn1c(=O)[nH]c2ccccc2c1=O)NCCc1c[nH]c2ccccc12 | inactive
39 | Cc1oc(-c2ccccc2)nc1Cn1c(SCc2cccc(C(F)(F)F)c2)nc2cccnc21 | inactive
40 | CCOc1ccc(N(CC)S(=O)(=O)N2CCCC(C(=O)NCc3ccc(SC)cc3)C2)cc1 (stereo not drawn) | inactive
41 | CCc1cccc(C)c1Nc1c(-c2ccc(N(C)C)cc2)nc2ncccn12 | inactive
42 | COc1ccc(C)cc1NC(=O)CCc1c(C)nn(-c2ccc(N3CCOCC3)nn2)c1C | inactive
43 | Cc1cccc(N2C(=O)CC(SC(N)=Nc3ccccc3)C2=O)c1 (stereo not drawn) | inactive
44 | COC(=O)COc1cc(C)cc2oc(=O)c3c(c12)CCCC3 | inactive
45 | CCn1c(O)c(N=NC(=O)c2cccc(S(=O)(=O)N3CCCCC3)c2)c2ccccc21 | inactive
46 | COc1ccc(-c2nc(CS(=O)CC(=O)NCc3cccnc3)c(C)o2)cc1OC (stereo not drawn) | inactive
47 | Cc1ccc(-c2nn(CCC(=O)Nc3ccc(OC(F)(F)F)cc3)c(=O)c3ccccc23)cc1 | inactive
48 | COc1ccc(C(C)=O)cc1COC(=O)Cn1cnc2ccccc2c1=O | 39.8 µM (active)
49 | COc1ccccc1NC(=O)CN1C(=O)c2ccccc2Sc2ccc(C(=O)N3CCCC3)cc21 | inactive
50 | COc1ccc(Cc2nc3ccc(C(=O)NCc4ccccc4C)cc3o2)cc1 | inactive

Row | Compound | Potency
51 | CCOc1ccc(C2C(=O)N(C3CCCCC3)CC(=O)N2CCC2=CCCCC2)cc1OC (stereo not drawn) | inactive
52 | COc1ccc(CCNC(=O)c2cn(C)c3ccc(S(=O)(=O)N(C)C4CCCCC4)cc3c2=O)cc1OC | inactive
53 | COc1ccccc1NC(=O)Cn1cnc2ccc(S(=O)(=O)N3CCC(C)CC3)cc2c1=O | inactive
54 | COc1ccc(OC)c(-c2nc(C(N)=O)c3c(n2)n(-c2ccc4c(c2)OCO4)c(=O)n3C)c1 | inactive
55 | CCSc1nnc2c(n1)OC(c1ccc(OCC(=O)O)cc1)Nc1ccccc1-2 (stereo not drawn) | inactive
56 | Brc1cc(/C=N/n2cnnc2)oc1Br | inactive
57 | O=C(NC(=S)Nc1cccc(-c2ccc(CO)o2)c1)c1cccs1 | 20 µM (active)
58 | CCOC(=O)c1ccc(NC(=O)CC2C(=O)N(c3ccccc3)C(=O)N2Cc2cccs2)cc1 (stereo not drawn) | inactive
59 | O=C(Nc1ccc2c(c1)OCO2)c1cc(-c2cccc(Cl)c2)on1 | inactive
60 | Cc1ccc(CNC(=O)Cn2cnc(S(=O)(=O)N3CCCCC3)c2)o1 | inactive
61 | O=C(COc1ccccc1F)Nc1ccc(C(=O)OCc2cc(=O)n3nc(C4CC4)sc3n2)cc1 | inactive
62 | Cc1nc2ccn(Cc3cccnc3)c(=O)c2cc1C(=O)N1CCN(c2ccccc2F)CC1 | inactive
63 | O=C(CC1C(=O)NCCN1CC(c1ccccc1)c1ccccc1)NCC1CCOCC1 (stereo not drawn) | inactive
64 | Cc1cccc(-c2nnc(SCC(=O)N3CCCc4ccccc43)o2)c1 | inactive
65 | Cc1cccc(C(=O)Nc2nnc(Cc3c[nH]c4ccccc34)s2)c1 | inactive
66 | CCOc1ccc(S(=O)(=O)Nc2ccc3oc4c(c3c2)CC(C)CC4)cc1 (stereo not drawn) | inactive
67 | O=C(/C=C/c1ccc([N+](=O)[O-])o1)NNC(=O)c1ccc(F)cc1 | 11.2 µM (active)
68 | C1=C(N2CCOCC2)/C(=C/c2nc3ccccc3[nH]2)CC1 | 5.62 µM (active)
69 | CCC1CCCCN1C(=O)Nc1cccc(NC(=O)N2CCCCC2CC)c1 (stereo not drawn) | 39.8 µM (active)
70 | CCOC(=O)c1ccc(-c2ccc(C(=O)Nc3cccnc3)o2)cc1 | inactive
71 | Cc1ccc(NN=Nc2nc3c([nH]2)c(=O)n(C)c(=O)n3C)cc1 | 56.2 µM (active)
72 | COc1ccccc1N(C(=O)Cn1nnc2ccccc21)C(C(=O)NCc1ccco1)c1ccc(C)o1 (stereo not drawn) | 44.7 µM (active)
73 | Cc1ccc(C)c(N2CCN(S(=O)(=O)c3ccc4c(c3)C(C(C)C)C(=O)N4)CC2)c1 (stereo not drawn) | inactive
74 | COc1cc(Cl)c(C)cc1NC(=O)CSc1nnc(-c2ccco2)n1CC(C)C | 25.1 µM (active)
75 | Clc1ccccc1CSc1nncn2c1cc1occc12 | inactive

Row | Compound | Potency
76 | COc1ccc(Br)cc1CNC(=O)c1cc(=O)[nH]c2ccc(S(=O)(=O)N3CCCC3)cc12 | inactive
77 | CCCNC(=O)C1CCC(Cn2c(=O)c3sccc3n(Cc3ccccc3F)c2=O)CC1 (stereo not drawn) | inactive
78 | COc1ccc(Cl)cc1NC(=O)c1sc2nc3c(cc2c1N)CN(C)CC3 | inactive
79 | CCCNC(=O)c1ccc2c(c1)ncn2-c1ccc(C)cc1C | inactive
80 | CCOc1ccc(NC(=O)CCC(=O)N2CC(C)Oc3ccc(C)cc32)cc1 (stereo not drawn) | inactive
81 | Cc1cccc(S(=O)(=O)c2cn(Cc3ccccc3)c3cc(N4CCOCC4)c(F)cc3c2=O)c1 | inactive
82 | Cc1cccc(-n2c(O)c(/C=N/N3CCOCC3)c(=O)[nH]c2=S)c1 | inactive
83 | Cc1cc(C)cc(NS(=O)(=O)c2cc3c(cc2C)NC(=O)CO3)c1 | inactive
84 | CCN(CC)CCNC(=O)Cn1ncc2c3ccccc3n(Cc3ccccc3C)c2c1=O | inactive
85 | O=C(NC1CCCCC1)C1c2ccccc2C(=O)N1Cc1ccco1 (stereo not drawn) | 39.8 µM (active)
86 | CCc1ccc(C(=O)CC2(O)C(=O)N(CCc3ccccc3)c3ccc(Br)cc32)cc1 (stereo not drawn) | inactive
87 | CCn1c(CNC(=O)c2ccc(OC)c(OC)c2)nnc1SCC(=O)Nc1ccccc1 | inactive
88 | COc1ccc(-c2cc(C(F)(F)F)nc(SCC(=O)N(C)Cc3ccccc3)n2)cc1OC | inactive
89 | Cc1ccc(CCNC(=O)Cn2c(-c3cccs3)cc3cc(F)ccc32)cc1 | inactive
90 | Cc1cc(C)cc(NC(c2nnc(-c3cccc(F)c3)o2)c2ccc(F)cc2Cl)c1 (stereo not drawn) | inactive
91 | C=CCOC(=O)C1=C[C@@H](c2ccccc2)C[C@@H](OCc2ccc(CO)cc2)O1 | inactive
92 | C=CCn1c(CSc2nc3ccccc3s2)nnc1SCC(=O)NCc1ccco1 | 11.2 µM (active)
93 | CCOC(=O)c1oc2ccc(S(=O)(=O)n3nc(-c4ccccc4OC)cc3N)cc2c1C | inactive
94 | Cc1ccc(/C=C/C(=O)OCC(=O)NCc2ccc(Cl)cc2)o1 | 25.1 µM (active)
95 | O=C(Nc1ccc(Cl)cc1)C1c2cccc[n+]2CC(=O)N1Cc1ccc2c(c1)OCO2 (stereo not drawn) | 20 µM (active)
96 | Cc1ccc2nc(NC(=O)c3nc(SCc4ccccc4F)ncc3Cl)sc2c1 | inactive
97 | Cn1cnnc1Sc1ccc(S(C)(=O)=O)cc1[N+](=O)[O-] | 35.5 µM (active)
98 | COc1ccc(OCCCC(=O)Nc2nnc(C3CCCO3)s2)cc1 (stereo not drawn) | inactive
